# PubChem BioAssay (EPA / NIEHS)
# The source made the active and inactive calls. Rule for the calls: active = hit-call score of the fitted dose curve at least 0.9, where 1 is the maximum; inactive = score below 0.9.
# Experiment: ATG_Ets_CIS: Attagene CIS-FACTORIAL HepG2 Assay for human Erythroblast Transformation Specific (ETS) (AID 2282941)
# Settings: HepG2 ETS cis-reporter transcription, actives raise or lower the signal
# Method: ATG_CIS is a cell-based, multiplexed-readout assay that uses HepG2, a human liver cell line, with measurements taken at 24 hours after chemical dosing in a 24-well plate.ATG_Ets_CIS is one of 52 assay component(s) measured or calculated from the ATG_CIS assay. It is designed to make measurements of mRNA induction, a form of inducible reporter, as detected with fluorescence intensity signals by Reverse transcription polymerase chain reaction (RT-PCR) and Capillary electrophoresis technology.Data from the assay component ATG_Ets_CIS was analyzed into 1 assay endpoint. This assay endpoint, ATG_Ets_CIS, was analyzed with bidirectional fitting relative to DMSO as the negative control and baseline of activity. Using a type of inducible reporter, measures of mRNA for gain or loss-of-signal activity can be used to understand the reporter gene at the transcription factor-level as they relate to the gene ETS1. Furthermore, this assay endpoint can be referred to as a primary readout, because this assay has produced multiple assay endpoints where this one serves a reporter gene function. To generalize the intended target to other relatable targets, this assay endpoint is annotated to the dna binding intended target family, where the subfamily is winged helix-turn-helix.
# Human liver HepG2 cells are transiently transfected with multiple reporter transcription units (MRTUs) in 6-well plates using FuGene 6 reagent (Roche; 3 ml FuGene/1 mg DNA). The MRTU constructs are regulated by a cis-regulating element (promoter). […] A major difference between the CIS and TRANS system is that in CIS activities of endogenous TFs are measured, whereas the TRANS assay evaluates changes in activities of exogenous, chimeric NR-Gal4 proteins. […] At the end of 24 hour incubation, total RNA was isolated using TriZol reagent (Invitrogen). The isolated RNA is then reverse-transcribed using oligo(dT) primer and Mo-MLV reverse transcriptase (Invitrogen) with DNAse I (Ambion) treatment for 30 min. The one-tenth of the produced cDNA was amplified by PCR using Taq DNA polymerase (Invitrogen) and two reporter sequence-specific primers. The PCR products were fluorescently labeled by primer extension with 6-arboxyfluorescein (6-FAM) 5'-labeled reporter sequence-specific primer (2 min at 95 C, 20 s at 68 C and 10 min at 72 C) and these products were digested with 5U of HpaI (New England Biolabs) for 2h at 37 C. The fragments were purified using Qiaquick PCR columns (Qiagen), analyzed on an ABI 3130xL genetic analyzer (Applied Biosystems) with peak positions identified by using a set of X-rhodamine (ROX)-labeled MapMarker1000 molecular weight standards (BioVentures). The raw capillary electrophoresis data was processed using Attagraph software (Attagene).
Structure (SMILES),outcome,AC50
COc1ccc(C(=O)Nc2nc3ccccc3c(NCc3ccccc3)c2C#N)cc1,inactive,–
CC(C)(C)c1ccccc1,inactive,–
CCCCCCC(C=O)=Cc1ccccc1,inactive,–
CCCCCCCC(=O)OC,inactive,–
Cc1ccc(C(C)(C)C)c(O)c1,–,63.7 µM (active)
CC(=O)O[C@]1(C(C)=O)CC[C@H]2[C@@H]3C=C(Cl)C4=CC(=O)[C@@H]5C[C@@H]5[C@]4(C)[C@H]3CC[C@@]21C,inactive,–
CC(=O)S[C@H](C(=O)N[C@H]1Cc2ccccc2[C@H]2CCC[C@@H](C(=O)O)N2C1=O)C(C)C,inactive,–
COC(=O)[C@H]1[C@H]2C[C@@H]3c4[nH]c5cc(OC)ccc5c4CCN3C[C@H]2C[C@@H](OC(=O)c2cc(OC)c(OC)c(OC)c2)[C@@H]1OC,inactive,–
CCCC[C@H]1CN(CC2CCOCC2)C(=O)OC12CCN(C1(C)CCN(C(=O)c3c(C)ncnc3C)CC1)CC2,inactive,–
O=C1CCCCC1,inactive,–
C=CCc1ccc(OC)c(OC)c1,inactive,–
CCCCCCCCCCCCCCOS(=O)(=O)O,inactive,–
c1ccc2occc2c1,inactive,–
O=C(O)CN(CC(=O)O)CC(=O)O,inactive,–
CCCCc1nc2cccnc2n1Cc1ccc(-c2ccccc2-c2nnn[nH]2)cc1,inactive,–
CO[C@@H]1COCC[C@@H]1N[C@@H]1CC[C@@](C(=O)N2CCc3ncc(C(F)(F)F)cc3C2)(C(C)C)C1,inactive,–
CC(C)c1cccc(C(C)C)c1NC(=O)NS(=O)(=O)c1cc(C(C)(C)O)co1,inactive,–
Cc1cc(SC2=C(O)C[C@@](CCc3ccc(N)cc3)(C(C)C)OC2=O)c(C(C)(C)C)cc1CO,inactive,–
C#CC(O)C(CC)CCCC (stereo not given),inactive,–
CCOCCOCCO,inactive,–

Structure (SMILES),outcome,AC50
O=Cc1ccccc1C=O,inactive,–
CSc1ccc(Oc2ccc(S(N)(=O)=O)cc2CN(C)C)cc1C,inactive,–
O=[Si]=O,inactive,–
CCCCOC(=O)CCCCC(=O)OCCCC,inactive,–
O=C(Oc1ccccc1)c1cccc(C(=O)Oc2ccccc2)c1,inactive,–
O=C(O)c1cccnc1,inactive,–
C/C=C/c1ccc(OC)cc1,inactive,–
CC(C)NCC(O)c1ccc(O)c(O)c1 (stereo not given),inactive,–
NC=O,inactive,–
COC(=O)CCCC(=O)OC,inactive,–
Nc1nc(=S)c2[nH]cnc2[nH]1,inactive,–
CC(N)=O,inactive,–
Cc1ccc(-c2cc(C(F)(F)F)nn2-c2ccc(S(N)(=O)=O)cc2)cc1,inactive,–
C/C=C/C=C/C(=O)O,inactive,–
CS(=O)(=O)c1ccc([C@@H](C[C@H]2CCC(=O)C2)C(=O)Nc2cnccn2)cc1Cl,inactive,–
CC(=O)CC(c1ccccc1)c1c(O)c2ccccc2oc1=O (stereo not given),inactive,–
COC(=O)CCC(=O)OC,inactive,–
CN(C)C(=O)NC1(c2ccccc2)CCN(CC[C@@]2(c3ccc(F)c(F)c3)CN(C(=O)c3ccccc3)CCO2)CC1,inactive,–
CC(=O)O,inactive,–
CC(C)COC(=O)CCCCC(=O)OCC(C)C,inactive,–
